“And” between values parts separate entries of the source, which are not always exact repeats. Identical values can stand only once. Results filed as inconclusive are left out. The source made the active and inactive calls. The call rests on the fitted dose curve; in most records, active means well fitted curve in the direction sought with a large enough effect; inconclusive means small, poorly fitted or top-dose-only effect, or another doubt; inactive means no such curve, though single readings can be large or run the other way.
What follows are molecules tested against Lysosomal acid glucosylceramidase (Homo sapiens) (UniProt P04062) (assay: qHTS Assay for Inhibitors and Activators of N370S glucocerebrosidase as a Potential Chaperone Treatment of Gaucher Disease: Primary Screen Confirmation). Conditions: N370S glucocerebrosidase enzyme activity, fluorogenic substrate; series mostly up to 54 µM.
Procedure, shortened: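 Patient-spleen homogenate carrying N370S GC (27 ug) in pH 5.0 citrate buffer with 0.01% Tween-20, 1 mM 4-methylumbelliferyl-beta-glucoside, 40 min at 37C; fluorescence 365/440 nm after NaOH/glycine stop; AC50 from Hill fits.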
Potency means the concentration at half of the fitted maximal effect.
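Wherever Potency is given: enzyme source is Gaucher patient spleen homogenate not purified recombinant protein.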

Sequence of Lysosomal acid glucosylceramidase (Homo sapiens) (P04062 whole entry N409S): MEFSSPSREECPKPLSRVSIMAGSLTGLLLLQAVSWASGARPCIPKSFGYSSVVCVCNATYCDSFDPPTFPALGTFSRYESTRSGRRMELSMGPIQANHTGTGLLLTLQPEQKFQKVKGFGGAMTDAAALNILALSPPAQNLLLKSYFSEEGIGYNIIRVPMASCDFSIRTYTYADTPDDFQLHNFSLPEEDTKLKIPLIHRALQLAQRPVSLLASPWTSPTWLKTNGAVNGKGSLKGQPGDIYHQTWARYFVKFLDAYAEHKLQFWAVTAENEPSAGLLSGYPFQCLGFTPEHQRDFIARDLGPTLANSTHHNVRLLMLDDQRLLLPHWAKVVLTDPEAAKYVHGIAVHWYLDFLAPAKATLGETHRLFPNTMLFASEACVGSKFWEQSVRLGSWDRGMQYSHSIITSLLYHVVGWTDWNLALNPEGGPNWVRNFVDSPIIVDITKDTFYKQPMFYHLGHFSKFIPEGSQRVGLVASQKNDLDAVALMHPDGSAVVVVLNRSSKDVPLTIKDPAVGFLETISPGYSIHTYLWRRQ

Potency, active:
CCC1CN(S(=O)(=O)c2ccc3c(c2)NC(=O)CC(=O)N3)c2cc(Cl)ccc2O1 (centres undefined) 2.91 µM
Cc1ccc(-c2nc(Nc3ccc(O)cc3)c3ccccc3n2)cc1 12.7 µM
COC(=O)c1nc(N2CCN(S(=O)(=O)c3ccc(C)cc3)CC2)c2ccccc2n1 16.3 µM
O=S(=O)(c1ccccc1F)N1CCN(c2nc(-c3cccs3)nc3ccccc23)CC1 1.63 µM
O=S(=O)(c1ccccc1)N1CCN(c2nc(-c3cccs3)nc3ccccc23)CC1 1.46 µM and 919 nM
S=C(NCCCc1cnc[nH]1)NCCCN(Cc1ccc(Cl)c(Cl)c1)c1ccccn1 7.29 µM
O=S(=O)(c1ccc(F)cc1)N1CCN(c2nc(-c3cccs3)nc3ccccc23)CC1 1.27 µM and 713 nM
O=C(NCCN1CCOCC1)c1ccc(/C=C2\Sc3ccccc3N(Cc3ccccc3F)C2=O)cc1 7.3 µM
Cc1ccc(S(=O)(=O)N2CCN(c3nc(C(N)=O)nc4ccccc34)CC2)cc1 13 µM
Cc1ccc(S(=O)(=O)N2CCN(c3nc(-c4cccs4)nc4ncccc34)CC2)cc1 2.25 µM
COc1ccccc1S(=O)(=O)N1CCN(c2nc(-c3cccs3)nc3ccccc23)CC1 0.73 µM

Potency, inactive:
CNCCN(C)c1nc(-c2cccs2)nc2ccccc12
CN1CCN(CCCNC(=O)c2ccc(/C=C3\Oc4ccccc4N(Cc4ccccc4F)C3=O)cc2)CC1
O=S(=O)(c1ccc(F)cc1)N1CCN(c2nc(-c3cccs3)nc3cc(Cl)ccc23)CC1
